Test [1] can be described thus: qHTS assay to identify small molecule antagonists of the estrogen related receptor (ERR) signaling pathway from Tox21 library - cell viability counter screen (AID 1224834). Note: nearly all actives have a fitted effect of over 30% in size. Note: potency is the fitted concentration of half-maximal effect. In outline:
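Viability readout (CellTiter-Fluor fluorescence, 30 min at 37 C) multiplexed with the ERR assay; cells treated 17.5 h at 37 C with compounds delivered in DMSO.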
(qHTS replaces the single test concentration by a dilution series.)

Test [2] can be described thus: qHTS assay to identify small molecule agonists of the constitutive androstane receptor (CAR) signaling pathway - cell viability counter screen (AID 1224836). For viability change, negative = cytotoxic: series mostly up to about 92 µM. Note: nearly all actives have a fitted effect of over 45% in size. Note: potency is the fitted concentration of half-maximal effect. In outline: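 Double-stable HepG2 hepatoma cells (hCAR plus CYP2B6-2.2kb) are treated for 23 h at 37 C with test compounds in 15-point concentration series. PK11195 at 0.75 uM final is co-added. Cell viability is quantified by CellTiter-Fluor.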

A short description of test [3]: qHTS assay to identify small molecule antagonists of the constitutive androstane receptor (CAR) signaling pathway - cell viability counter screen (AID 1224837). For activity change, negative = cytotoxicity: series mostly up to about 92 µM. Note: nearly all actives have a fitted effect of over 45% in size. Note: potency is the fitted concentration of half-maximal effect. In outline: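 Fluorescence from CellTiter-Fluor served as the viability signal. Human hepatoma HepG2 cells stably bearing hCAR and CYP2B6-2.2kb received compound plus CITCO (50 nM final) for 23 hr.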
Test [4] in a line: qHTS assay to identify small molecule antagonists of the estrogen related receptor signaling pathway with the pleiotropic PPARgamma coactivator (PGC) from Tox21 10K library - cell viability counter screen (AID 1224840; active = well fitted cell-killing curve with a large enough effect in the repeat runs, not every such curve was filed as active; note: nearly all actives have a fitted effect of over 40% in size; note: potency is the fitted concentration of half-maximal effect). In outline: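 Compounds in DMSO, alongside positive and negative controls, were pinned onto PGC/ERR cells (2,000 per well). Exposure lasted 17.5 hours at 37 C, followed by a 30-minute CellTiter-Fluor incubation and fluorescence reading.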

Test [5] can be described thus: qHTS assay to identify small molecule antagonists of the estrogen related receptor signaling pathway with the pleiotropic PPARgamma coactivator (PGC) from Tox21 10K library (AID 1224841; call rule not given here; note: actives are mostly falling curves and most rising ones were filed inactive; nearly all actives have a fitted effect of over 50% in size; note: potency is the fitted concentration of half-maximal effect). In outline: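 Compound exposure ran 18 hours at 37 C in PGC/ERR cells (2,000/well) that had first rested 6 hours in a 37 C/5% CO2 incubator. Luciferase activity was then detected with One-Glo after a 30-minute room-temperature step.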

Test [6] in a line: qHTS assay to identify small molecule agonists of the estrogen related receptor signaling pathway with the pleiotropic PPARgamma coactivator (PGC) from Tox21 10K library (AID 1224842). Note: nearly all actives have a fitted effect of over 15% in size. Note: potency is the fitted concentration of half-maximal effect. In outline:
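PGC/ERR reporter cells (NTP line) were seeded 2,000 per well, rested 6 h at 37 C/5% CO2, then pin-dosed with compounds in DMSO for 18 h at 37 C; luciferase read by One-Glo luminescence after 30 min at room temperature.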

The target of test [7] is Thyrotropin receptor (Homo sapiens) (UniProt P16473). Nature of the test: qHTS assay to identify small molecule agonists of the thyroid stimulating hormone receptor (TSHR) signaling pathway (AID 1224843; calls by dose curve; note: nearly all actives have a fitted effect of over 45% in size). In outline: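 TSHR-expressing HEK293 cells (800 per well) were exposed to compounds for 30 min at room temperature. cAMP was then detected by HTRF competition with cAMP-d2 and anti-cAMP cryptate, read after 1 h at room temperature. Fifteen concentrations, triplicate.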
Thyrotropin receptor (Homo sapiens), sequence (P16473 whole entry, looked up): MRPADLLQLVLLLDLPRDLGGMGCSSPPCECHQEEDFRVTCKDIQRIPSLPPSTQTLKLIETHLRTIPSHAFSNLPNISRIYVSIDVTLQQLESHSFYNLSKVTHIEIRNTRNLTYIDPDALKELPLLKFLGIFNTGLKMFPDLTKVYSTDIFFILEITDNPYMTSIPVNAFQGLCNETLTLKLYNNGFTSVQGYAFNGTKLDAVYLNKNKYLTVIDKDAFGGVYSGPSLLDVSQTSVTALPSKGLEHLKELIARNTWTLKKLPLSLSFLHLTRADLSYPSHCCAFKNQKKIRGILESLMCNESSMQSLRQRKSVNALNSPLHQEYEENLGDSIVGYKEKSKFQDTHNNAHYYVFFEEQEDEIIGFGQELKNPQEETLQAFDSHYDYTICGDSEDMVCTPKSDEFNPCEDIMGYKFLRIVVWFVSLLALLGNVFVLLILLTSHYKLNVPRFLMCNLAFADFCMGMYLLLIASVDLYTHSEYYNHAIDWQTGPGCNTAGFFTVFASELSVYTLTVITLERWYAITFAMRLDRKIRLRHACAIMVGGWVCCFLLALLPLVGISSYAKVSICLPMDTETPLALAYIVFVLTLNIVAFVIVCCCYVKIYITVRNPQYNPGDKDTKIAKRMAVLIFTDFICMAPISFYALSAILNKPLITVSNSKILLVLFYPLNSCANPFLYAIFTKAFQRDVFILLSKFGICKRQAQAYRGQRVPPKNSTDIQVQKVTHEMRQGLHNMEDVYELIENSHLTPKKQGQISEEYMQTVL

Test [8] has as its target Nuclear receptor subfamily 1 group I member 3 (Homo sapiens) (UniProt Q14994). Nature of the test: qHTS assay to identify small molecule antagonists of the constitutive androstane receptor (CAR) signaling pathway (AID 1224838).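 Note: HepG2 cells stably expressing hCAR with CYP2B6 luciferase reporter stimulated by CITCO; nearly all actives have a fitted effect of over 40% in size.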 In outline:
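Quantitative HTS in double-stable HepG2-CYP2B6-hCAR cells. After 4 h plating, cells get compound (15 concentrations) and CITCO at 50 nM final, incubate 24 h at 37 C, then ONE-Glo luminescence is read.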

For test [9] the target is unchanged. The test is described as follows: qHTS assay to identify small molecule agonists of the constitutive androstane receptor (CAR) signaling pathway (AID 1224839).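 For activation: HepG2 cells stably carrying human CAR and a CYP2B6 luciferase reporter; series mostly up to about 92 µM.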 Note: nearly all actives have a fitted effect of over 15% in size. Note: potency is the fitted concentration of half-maximal effect. In outline: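 Readout: firefly luciferase luminescence via ONE-Glo. System: HepG2 double-stable for hCAR and CYP2B6-2.2kb. Conditions: 15-point compound titration, PK11195 at 0.75 uM final, 24 h incubation.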

Test [10] has as its target Luciferin 4-monooxygenase (Photinus pyralis) (UniProt P08659). The test is described as follows: qHTS assay to identify small molecule inhibitors of firefly luciferase (AID 1224835). Note: nearly all actives have a fitted effect of over 25% in size. Note: potency is the fitted concentration of half-maximal effect. In outline: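 Quantitative HTS format; KM concentrations of both substrates. Purified P. pyralis FLuc activity quantified from luminescence images.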

The structures appear in SMILES notation. Where “and” joins values, the source holds several entries; their conditions need not be identical. Identical values can stand only once. Records with an inconclusive call do not appear. Unmarked numbers belong to inactive results. Calls of active or inactive are those of the source. Unless noted, calls come from the whole dose curve; as a rule, active = well fitted curve in the direction sought with a large enough effect in the repeat runs; inconclusive = weak or mixed curves; inactive = no such curve, though single readings can be large; an effect the other way counts as inactive or inconclusive.
% is set by controls: 0 for no effect and ±100 for the full control effect.

Luciferin 4-monooxygenase (Photinus pyralis), sequence (P08659 whole entry, looked up): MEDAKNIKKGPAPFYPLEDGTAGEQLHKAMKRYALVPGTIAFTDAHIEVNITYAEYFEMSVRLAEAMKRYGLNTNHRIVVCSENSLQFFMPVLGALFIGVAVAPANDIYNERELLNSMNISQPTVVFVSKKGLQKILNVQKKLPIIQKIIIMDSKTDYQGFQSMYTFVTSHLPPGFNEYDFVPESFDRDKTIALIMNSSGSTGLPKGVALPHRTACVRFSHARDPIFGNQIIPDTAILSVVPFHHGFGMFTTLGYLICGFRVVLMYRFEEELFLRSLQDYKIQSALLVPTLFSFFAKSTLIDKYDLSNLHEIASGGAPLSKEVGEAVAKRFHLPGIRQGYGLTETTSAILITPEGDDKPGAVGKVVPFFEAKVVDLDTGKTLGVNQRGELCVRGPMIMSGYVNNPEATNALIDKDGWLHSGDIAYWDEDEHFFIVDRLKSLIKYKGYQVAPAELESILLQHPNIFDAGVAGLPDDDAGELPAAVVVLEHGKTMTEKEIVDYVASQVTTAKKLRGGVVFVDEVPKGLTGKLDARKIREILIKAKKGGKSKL
Nuclear receptor subfamily 1 group I member 3 (Homo sapiens), sequence (Q14994 whole entry, looked up): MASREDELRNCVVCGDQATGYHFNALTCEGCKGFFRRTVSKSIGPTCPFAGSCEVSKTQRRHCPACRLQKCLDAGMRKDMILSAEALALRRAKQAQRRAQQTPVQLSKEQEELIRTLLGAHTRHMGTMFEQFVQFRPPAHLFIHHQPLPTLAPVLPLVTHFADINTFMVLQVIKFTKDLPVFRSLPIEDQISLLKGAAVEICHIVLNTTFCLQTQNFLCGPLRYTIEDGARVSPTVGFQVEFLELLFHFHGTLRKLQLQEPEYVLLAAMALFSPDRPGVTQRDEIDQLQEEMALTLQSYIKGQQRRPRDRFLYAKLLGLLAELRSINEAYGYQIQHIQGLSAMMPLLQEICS

Regarding `Cc1cc(C)c(/C=C2\C(=O)Nc3ccccc32)[nH]1`, the Potency result in test [1], in [2], in [3], in [4], in test [5] and in test [6] was “inactive” each time. Further, the Potency entry in test [7] was “inactive”.

With `Cc1c(C)c2c(c(C)c1OC(=O)c1cccnc1)CC[C@@](C)(CCC[C@H](C)CCC[C@H](C)CCCC(C)C)O2`, the Potency result in test [1], in [2], in test [3], in [4], in [6] and in [7] was “inactive” in each case.

Turning to `CN1CCN2c3ccccc3Cc3ccccc3C2C1` (stereo not given), the Potency result in [1], in test [2], in [8], in [4], in [6] and in test [7] was “inactive” in each case.

For `C[Si](Cl)(c1ccccc1)c1ccccc1`, the Potency result in [1], in [2], in test [3], in test [4], in [6] and in [7] was “inactive” throughout.

Consider `COC1=C(OC)C(=O)C(CCCCCCCCCCO)=C(C)C1=O`, for which the Potency in test [1] is 23.7 µM (active). Further, the Potency entry in test [2], in test [8], in test [9], in test [4] and in [6] was “inactive” throughout.

As to `Cc1ccc(O)c(O)c1`, the Potency is 47.2 µM (active) in test [1] and 13.3 µM (active) in test [6]. The Potency entry in test [2], in test [8] and in [5] was “inactive” throughout.

On to `c1ccsc1`, for which the Potency entry in test [1], in [2], in test [3], in test [8], in test [4] and in test [7] was “inactive” throughout.

Regarding `O=C(O)O`, the viability change, negative = cytotoxic in [1] was -2.55% [at 8.39 µM]; in [2], 1.44% [at 8.39 µM]. For the same compound, the activity change, negative = cytotoxicity in test [3] was -19.8% [at 8.39 µM]. In test [6], the Potency is 0.264 µM (active). Also, the activation in test [7] is 2.41% [at 8.39 µM].

As for `CCCCCCCCCCC[C@@H](C[C@@H]1OC(=O)[C@H]1CCCCCC)OC(=O)[C@H](CC(C)C)NC=O`, the Potency result in test [1], in [2], in [9], in test [4] and in test [7] was “inactive” in each case.

As to `O=C(O)Cc1ccc2c(c1)C(=O)c1ccccc1CO2`, the Potency result in test [1], in test [2], in test [3], in [4] and in test [7] was “inactive” in each case.

Consider `CCC(C)[O-].CCC(C)[O-].CCOC(=O)/C=C(/C)[O-].[Al+3]`, for which the Potency entry in test [1], in test [2], in test [3], in [4] and in test [7] was “inactive” in each case.

Regarding `OC1CCC(C2CCCCC2)CC1` (stereo not given), the Potency entry in test [1], in test [2], in test [3], in test [5] and in test [6] was “inactive” each time.

As for `COc1cccc2c1C(=O)c1c(O)c3c(c(O)c1C2=O)C[C@@](O)(C(C)=O)C[C@@H]3O[C@H]1C[C@H](N)[C@H](O)[C@H](C)O1`, the Potency in [1] is 30.8 µM (active) and 473 nM (active); in [2], 19.4 µM (active) and 1.19 µM (active); in test [3] it was 2.75 µM (active) and 211 nM (active); in test [4] it was 27.5 µM (active); in test [6] it was 0.154 µM (active). Besides, in test [5], the Potency entry was “inactive”.

In the case of `CCCCCC/C=C\CCCCCCCC(=O)O`, the Potency result in test [1], in test [2], in [3], in test [8], in [9] and in test [4] was “inactive” each time. Further, the Potency result in test [7] was “inactive”.

Take `Cl[Si](Cl)(c1ccccc1)c1ccccc1`: the Potency result in test [1], in [2], in test [3] and in test [7] was “inactive” each time.

For the compound `CCCCCCOC(=O)C(C)CC` (stereo not given), the Potency result in test [1], in test [2], in [3], in [8], in test [6] and in test [7] was “inactive” each time.

`CCc1cccc(CC)c1NC(=O)CN(CC(=O)O)CC(=O)O`: the Potency entry in test [1], in test [2], in test [3], in [8], in test [9] and in test [4] was “inactive” throughout. Also, the Potency entry in [7] is “inactive”.

With `CCCCCCCCCCOC(=O)c1ccccc1C(=O)OCCCCCCCC`, the Potency entry in test [1], in test [2], in [3], in test [9], in [4] and in [7] was “inactive” throughout.

As for `C=Cc1cccc(C)c1`, the Potency entry in [1], in test [2], in test [3], in test [8], in test [9] and in test [4] was “inactive” throughout. Besides, the Potency result in [7] is “inactive”.

Take `CCC(C)n1ncn(-c2ccc(N3CCN(c4ccc(OC[C@H]5CO[C@](Cn6cncn6)(c6ccc(Cl)cc6Cl)O5)cc4)CC3)cc2)c1=O` (stereo not given in full): the Potency in test [1] is 3.76 µM (active). Further, the Potency entry in [2], in test [3], in test [4] and in test [7] was “inactive” throughout.

In the case of `CCOC(=O)c1ccc(C2CCC(NC[C@H](O)COc3ccc(O)c(NS(C)(=O)=O)c3)CC2)cc1` (stereo not given in full), the Potency in [1] and in [4] was 63.3 µM (active) throughout. For the same compound, the Potency entry in [2], in [3], in test [8], in [5] and in test [6] was “inactive” throughout.

Turning to `CC(C)=CCNc1ncnc2c1ncn2[C@@H]1O[C@H](CO)[C@@H](O)[C@H]1O`, the Potency entry in [10], in test [4] and in test [7] was “inactive” throughout. Besides, the values for the Potency in test [3] and in test [6] were 3.35 µM (active) and 5.96 µM (active), respectively.

Consider `CC[N+](CC)(CC)CCOc1ccc(/C=C/c2ccccc2)cc1`, for which the Potency entry in [10], in [9], in test [4], in test [6] and in test [7] was “inactive” in each case.

As for `O=C(O)CN(CCN(CC(=O)O)CC(=O)O)CC(=O)O`, the viability change, negative = cytotoxic in [1] is 1.59% [at 3.27 µM]; in test [4] it was 1.11% [at 3.27 µM]. In addition, the values for the activation in test [9] and in [7] were -0.673% [at 3.27 µM] and -1.34% [at 3.27 µM], respectively.

`C/C=C/C=C/COC(=O)C(C)C`: the Potency result in [2], in test [8] and in [4] was “inactive” in each case.

`CC[C@H](C)COC(=O)/C=C/c1ccc(N=Cc2ccc(OC)cc2)cc1`: the Potency in [10] was 4.47 µM (active); in test [9], 24.3 µM (active). For the same compound, the Potency result in test [2], in test [8], in test [4] and in test [7] was “inactive” throughout.

On to `O=C(O)c1cc(-c2ccc(F)cc2F)ccc1O`, for which the Potency in test [10] is 34.7 µM (active); in test [5] it was 9.44 µM (active). In addition, the Potency entry in test [2], in test [3], in test [8], in test [4] and in test [6] was “inactive” in each case.

With `CC(CO)Oc1ccccc1` (stereo not given), the Potency entry in test [1], in test [2] and in test [7] was “inactive” in each case.
